Experimental data as given in PubChem BioAssay AID1347165 (National Center for Advancing Translational Sciences (NCATS), 2019).
The campaign covered roughly 220,000 compounds. About 5,700 (2.6%) were called active. Not shown: some 18% with an inconclusive outcome. The full list was thinned out, with actives kept by preference. Unmarked numbers belong to inactive results. The call rests on the fitted dose curve; in most records, active means well fitted inhibition curve with a large enough effect; inconclusive means small, poorly fitted or top-dose-only effect; inactive means no such curve, though single readings can be large or run the other way.

molecular target: Lysine-specific demethylase 5B (Homo sapiens) (UniProt Q9UGL1); test: Primary screen for KDM5B Histone Demethylases FDH-coupled qHTS; conditions: FDH-coupled NADH fluorescence (FDH is formaldehyde dehydrogenase); series mostly up to 57.7 µM; activity change, negative = inhibition: at the top concentration; further: nearly all actives have a fitted effect of over 70% in size; on activity change, negative = inhibition: 0% is about no effect
Sequence (Q9UGL1 whole entry, looked up): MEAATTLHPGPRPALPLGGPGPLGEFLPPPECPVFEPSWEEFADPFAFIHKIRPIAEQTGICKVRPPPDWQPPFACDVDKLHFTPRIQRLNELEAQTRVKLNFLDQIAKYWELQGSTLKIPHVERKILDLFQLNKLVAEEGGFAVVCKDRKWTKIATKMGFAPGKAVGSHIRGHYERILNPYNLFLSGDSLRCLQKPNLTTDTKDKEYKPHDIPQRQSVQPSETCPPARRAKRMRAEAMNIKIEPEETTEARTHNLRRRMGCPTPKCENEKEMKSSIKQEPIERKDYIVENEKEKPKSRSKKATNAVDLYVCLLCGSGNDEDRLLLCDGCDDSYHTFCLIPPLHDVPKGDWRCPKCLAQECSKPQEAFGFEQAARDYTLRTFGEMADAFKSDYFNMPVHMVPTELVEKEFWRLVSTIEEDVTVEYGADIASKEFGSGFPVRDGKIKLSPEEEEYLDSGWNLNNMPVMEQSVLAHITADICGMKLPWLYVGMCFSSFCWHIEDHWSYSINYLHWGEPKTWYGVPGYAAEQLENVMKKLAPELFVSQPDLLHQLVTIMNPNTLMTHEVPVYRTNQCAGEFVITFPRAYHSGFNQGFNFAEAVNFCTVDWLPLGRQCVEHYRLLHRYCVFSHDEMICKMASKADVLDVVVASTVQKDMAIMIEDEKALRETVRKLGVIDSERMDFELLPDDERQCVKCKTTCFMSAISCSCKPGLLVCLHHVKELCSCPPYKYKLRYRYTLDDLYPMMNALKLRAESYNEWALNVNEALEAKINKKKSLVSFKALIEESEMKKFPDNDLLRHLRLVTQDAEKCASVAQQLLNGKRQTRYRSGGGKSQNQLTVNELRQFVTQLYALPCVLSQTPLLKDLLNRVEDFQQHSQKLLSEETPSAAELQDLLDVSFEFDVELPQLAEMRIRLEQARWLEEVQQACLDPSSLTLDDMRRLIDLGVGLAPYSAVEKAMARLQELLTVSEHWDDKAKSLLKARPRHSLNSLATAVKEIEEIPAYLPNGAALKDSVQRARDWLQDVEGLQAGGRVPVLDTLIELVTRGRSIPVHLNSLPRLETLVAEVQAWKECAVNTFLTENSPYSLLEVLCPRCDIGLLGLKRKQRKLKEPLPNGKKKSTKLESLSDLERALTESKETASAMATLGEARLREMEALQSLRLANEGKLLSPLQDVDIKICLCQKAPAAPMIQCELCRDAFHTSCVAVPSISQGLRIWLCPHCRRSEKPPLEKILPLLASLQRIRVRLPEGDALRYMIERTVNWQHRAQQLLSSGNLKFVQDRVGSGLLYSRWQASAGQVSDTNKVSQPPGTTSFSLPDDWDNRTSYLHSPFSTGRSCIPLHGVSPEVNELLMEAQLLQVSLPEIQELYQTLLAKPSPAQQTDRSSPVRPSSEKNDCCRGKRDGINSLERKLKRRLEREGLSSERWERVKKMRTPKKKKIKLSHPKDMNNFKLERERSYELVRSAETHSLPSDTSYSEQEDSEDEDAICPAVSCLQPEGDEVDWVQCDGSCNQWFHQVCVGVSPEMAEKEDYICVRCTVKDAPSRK
Procedure, shortened: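 qHTS format, multiple compound concentrations. Buffer 50 mM HEPES pH 7.5/0.01% Tween-20; 200 nM KDM5BΔAP final; 10 min compound preincubation; substrate-mix levels 12.5 µM peptide, 25 µM α-KG, 0.25 mM NAD⁺; 30 min RT; ΔRFU.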
Potency means the concentration at half of the fitted maximal effect.

Compound	activity change, negative = inhibition	Potency
CC(C)CC(=O)N1CCCN(c2nnc3ccccn23)CC1	–	25.1 µM (active)
CC(C)(C)C(=O)NCCCC(=O)NCCc1cccs1	27.1%	–
Cn1c(=O)c2c(nc(SCC(=O)Nc3ccccc3)n2Cc2ccccc2Cl)n(C)c1=O	12.9%	–
CC(C)CNC(=O)N1C[C@@H](Oc2cccnc2)C[C@H]1C(=O)N1CCOCC1	-18.3%	–
COc1ccc(CN(C)C(=O)c2nn(C)c(=O)c3ccccc23)cc1F	-16.1%	–
COc1ccc(CNC(=O)c2ccc(CS(=O)c3ccc(C)cc3)o2)cc1OC (configuration not stated)	-8.94%	–
CC(C)NC(=O)NCC1Cn2cccc2C(=O)N1Cc1ccccc1 (configuration not stated)	-21.5%	–
CCCNc1ccc2nnc(C)n2n1	-29.1%	–
CCN(CC)c1nc2ccccc2nc1C(=O)Nc1ccc(C)c(C)c1	4.42%	–
Cc1ccc2c(C)cc(SCC(=O)NC3CC3)nc2c1	8.99%	–
O=C(c1cc2ccccc2oc1=O)N1CCC(Cc2ccccc2)CC1	7.13%	–
Cc1nc2ncccn2c1C(=O)N[C@@H]1CCOC[C@H]1Oc1ccccn1	–	31.6 µM (active)
O=C(N[C@@H]1CCOC[C@H]1Oc1ccccn1)c1cc(C2CC2)no1	30.4%	–
CC1CCC2CCCCC2N1C(=O)c1cc([N+](=O)[O-])cc([N+](=O)[O-])c1 (configuration not stated)	15.2%	–
CC(C)c1nnc(NC(=O)c2cc(Cl)c3c(c2)OCCO3)s1	-1.89%	–
O=C(NCCc1ccc(Cl)cc1)c1ccc2nccn2c1	–	112 µM (active)
Cc1nc(CNC(=O)[C@H]2CCC[C@@H](O)C2)nc2c1CCCC2	-18.8%	–
CCCCCOC(=O)COc1ccc2c(=O)c(Oc3cccc(C)c3)c(C(F)(F)F)oc2c1	-13.5%	–
O=C(c1n[nH]c(=O)c2ccccc12)N1CCCCCC1c1nnc(-c2ccccc2)o1 (configuration not stated)	-0.997%	–
NC(=O)c1cccc(-c2ncc3c(n2)OCCN(CC2CC2)C3=O)c1	-6.2% [at 86.2 µM]	–
Cc1cn2nc(C(=O)NCc3cccs3)cc2c(N2CCCC2)n1	-2110%	–
O=C(Cn1cccc1-c1nc(-c2ccccc2)no1)Nc1ccccc1F	6.26%	–
O=C(NCc1ccc(Cl)nc1)c1cnn2ncccc12	–	31.6 µM (active)
CCOC(=O)N1CCC(NC(=O)CS(=O)Cc2nc(-c3ccccc3F)oc2C)CC1 (configuration not stated)	4.01%	–
Cc1ccc(NC(=O)CN(C)C(=O)c2cc3ccc(F)cc3nc2C)cc1	-9.53%	–
O=C1CCC(C(=O)NCc2ccc(-c3cnc4c(Oc5ccccc5)nccn34)cc2)N1 (configuration not stated)	–	35.5 µM (active)

Compound	activity change, negative = inhibition	Potency
CC(C)CNC(=O)NCC1Cn2cccc2C(=O)N1Cc1ccccc1 (configuration not stated)	-2.01%	–
CCC(C(=O)Nc1ccc(F)cc1F)n1nc(-c2ccc(C)cc2)ccc1=O (configuration not stated)	3.04%	–
Cc1ccc2nc(COc3ccc(NC(=O)COc4ccccc4F)cc3)cc(=O)n2c1	-1.56%	–
CC(CC#N)NC(=O)c1cc2ccccc2cc1NC(=O)OC(C)(C)C (configuration not stated)	40.3%	–
O=C(Cc1ccc(Cl)cc1)NCc1nnc2ccc(-c3ccc(F)cc3)nn12	–	25.1 µM (active)
COc1ccc(Cl)cc1NC(=O)N1CCC2(CC1)N=C(c1ccc(C)c(C)c1)C(=O)N2	6.31%	–
CC(C)Nc1ncc(C(=O)NC2CCCN(CCc3ccccc3)C2)cn1 (configuration not stated)	–	25.1 µM (active)
O=C(O)C/C(=C/c1cccc(Cl)c1)c1nc2ccccc2o1	-27.5%	–
COc1ccc(C(=O)N[C@H]2C[C@@H](c3nc(-c4ccc(OC)cc4)no3)N(C)C2)cc1	-9.77% [at 86.2 µM]	–
COc1ccccc1CNC(=O)c1nn(C)c(=O)c2ccccc12	6.64%	–
COc1ccc(OC)c(NC(=O)c2nc3ccccc3nc2N2CCCC2)c1	-2.71%	–
CC1CNC(C)(C)C(O)C1 (configuration not stated)	22.2%	–
CC1CCN(c2nc3ccccc3nc2C(C#N)S(=O)(=O)c2cccc(Cl)c2)CC1 (configuration not stated)	-18%	–
Cc1ccc(OCCOc2cccc(/C=N/NC(N)=O)c2)cc1	10.1%	–
c1ccc([C@@H]2CNC[C@H]2COCC2CC2)nc1	–	15.8 µM (active)
COc1ccccc1NC(=O)CSC1=Nc2ccccc2C2=NC(CC(=O)NCc3cccs3)C(=O)N12 (configuration not stated)	-5.93%	–
O=C(NCC1Cn2cccc2C(=O)N1Cc1ccccc1)c1ccc(F)cc1 (configuration not stated)	0.623%	–
CCCc1noc(CSc2nc(-c3ccco3)nc3ccccc23)n1	-14%	–
Cc1nn(-c2ccccc2)c(C)c1[C@@H]1C=C[C@@H](NC(=O)c2ccc3c(c2)OCO3)C1	-20% [at 86.2 µM]	–
Cc1cc(C)n(CC(=O)N2CCC3(CC2)NCCc2c3[nH]c3ccccc23)n1	-19.4%	–
Cc1cn2nc(C(=O)NC3CCCC3)cc2c(N2CCSCC2)n1	–	28.2 µM (active)
Cc1nc2scc(CC(=O)NC(C)C)n2c(=O)c1-c1cc(C)n(-c2cccc(Cl)c2)n1	–	28.2 µM (active)
O=C(CSc1nnc(-c2ccccc2)c2ccccc12)c1ccc2c(c1)OCCCO2	0.618%	–
CC(C)(C)c1ccc(OCC(=O)N2CCC(c3nc4ccccc4s3)CC2)cc1	10.7% [at 11.5 µM]	–
CCOc1ccc(CC(=O)N2CCC(Cc3nc(-c4cnccn4)no3)CC2)cc1	14.8%	–
Cc1ccc(F)cc1NC(=O)CCc1c[nH]c2ccccc12	17.4%	–

Compound	activity change, negative = inhibition	Potency
COc1ccc(NC(=O)C2(C)CN(C)Cc3ccc(Nc4cccc(OC)c4)nc32)cc1 (configuration not stated)	–	14.1 µM (active)
CCOc1ccc(CN(C)CC(O)COc2ccc(C)cc2C)cc1OC (configuration not stated)	-21.4%	–
O=C1Nc2ccc(Br)cc2C(=O)N2CCN(C(=O)C3CCCCC3)C[C@H]12	-26.5% [at 86.2 µM]	–
Fc1ccc(Cc2nc3nccc(-c4ccco4)n3n2)cc1	–	20 µM (active)
CCCCn1nc(C(=O)NC(CC)CC)c2ccccc2c1=O	13.2%	–
Fc1ccc(CNC[C@H]2Cn3c(-c4ccc5c(c4)OCCO5)cnc3CO2)cc1	-24.6% [at 86.2 µM]	–
CCOC(=O)C1CCN(C(=O)c2ccc(-c3ccc(N4CCCCCC4)nc3)cc2)CC1	–	15.8 µM (active)
CCC(=O)c1ccc(OC(=O)c2nn(C(C)C)c(=O)c3ccccc23)cc1	7.72%	–
COc1cccc(-c2ccnc3nc(Cc4cc(F)cc(F)c4)nn23)c1	–	25.1 µM (active)
CCCNC(=O)C(NC(=O)c1cccc(OC)c1)C1CCN(C(=O)c2ccccc2F)CC1 (configuration not stated)	-11.5%	–
Cc1ccc2cc(C(=O)NCc3ccc(N4CCCC4)nc3)c(C)nc2c1	-7.88%	–
O=C(COc1ccc(Cl)cc1)Nc1ccc2oc(-c3ccc(F)cc3)nc2c1	-13.3%	–
COCCN1C(=O)c2cccn2CC1CNC(=O)c1cc2ccccc2[nH]1 (configuration not stated)	–	28.2 µM (active)
Cc1cccc(C(=O)N2CCCN(c3nnc4ccccn34)CC2)c1	–	28.2 µM (active)
COc1ccc(OC)c(CCNC(=O)c2nn(C)c3c2CS(=O)(=O)c2ccccc2-3)c1	13.7%	–
CC(C)C(NC(=O)Cc1ccc(N2CCCC2=O)cc1)c1nc2ccccc2[nH]1 (configuration not stated)	0.833%	–
CC(C)NC(=S)N/N=C1\CCc2ccccc21	-6.15%	–
Cc1ccnc(N2CCCC(C(=O)NC3CC3)C2)n1 (configuration not stated)	-15%	–
Cc1ccc(C)c2c(=O)cc(CN3CCN(CCn4cncn4)CC3)[nH]c12	–	25.1 µM (active)
CC(C)(C)OC(=O)N1CCN(C(=O)c2cc(-c3ccncc3)nc3ccccc23)CC1	8.94%	–
Cn1cc(CC(=O)N2CCCc3ncc(C(=O)NCCOc4ccccc4)cc32)c2ccccc21	-22.5%	–
Cc1[nH]c2ccccc2c1C(=O)C(C)Sc1nnc(C2CC2)o1 (configuration not stated)	1.67%	–
COCCN1C(=O)C(O)=C(C(=O)c2ccc(C)o2)C1c1ccc(O)c(OC)c1 (configuration not stated)	-14.1%	–
CCNC(=O)Nc1ccc(S(=O)(=O)Nc2cnc(C)nc2C)cc1	9.86%	–
c1csc(CNCC2CCNCC2)c1	-4.86%	–
O=C(NCc1ccnc2[nH]ccc12)c1ccccn1	5.45% [at 86.2 µM]	–

Compound	activity change, negative = inhibition	Potency
COc1ccc(-c2ccnc(-c3nnc(C)n3C3CCN(C)CC3)c2)cc1OC	–	31.6 µM (active)
COc1ccc(CNC(=O)NCC(=O)N2CCCCCCNC(=O)CC2c2ccccc2)cc1 (configuration not stated)	10.8%	–
CCCNc1c(NC(=O)Nc2ccccc2)c(=O)oc2ccccc12	2.4%	–
CC(=O)N1CCCC2(C1)CN(C)c1ccc(C(=O)NC3CC3)cc12 (configuration not stated)	–	25.1 µM (active)
CCc1c(C(=O)Nc2ccc3nc(C)sc3c2)cnn1-c1ccc(OC)nn1	-12.8%	–
O=c1[nH]c(C2CCCN(Cc3ccc(-c4ccsc4)cc3)C2)nc2ccc(F)cc12 (configuration not stated)	–	79.4 µM (active)
N#C/C(=C\c1ccc(-c2cc(Cl)ccc2Cl)o1)c1nc2ccccc2[nH]1	13.2%	–
Cn1c(=O)[nH]c(=O)c2c1nc(N1CCNCC1)n2CC(N)=O	-14.6%	–
COc1ccc(-c2cc(N3CCN(C(=O)Cc4cccc(OC)c4)CC3)n[nH]2)cc1	-10.2%	–
CC(C)C(=O)Nc1ccc2oc(-c3cccc(Cl)c3)nc2c1	-19.6%	–
COc1ccc2[nH]c3c(c2c1)CCNC31CCN(C(=O)c2ccccc2)CC1	-16.7%	–
CCCn1nc(C(=O)NCc2cccc(OC)c2)c2ccccc2c1=O	16.7%	–
O=C(Cn1nc2c(cc1=O)CCCC2)Nc1cc(C(F)(F)F)ccc1Cl	-2.73%	–
O=C(CCSc1nc2ccccc2s1)NCc1cc(F)cc(F)c1	-9.95%	–
COc1ccc(CN[C@@H]2CCC[C@@H](C(=O)NCc3cc(C)on3)CC(=O)N(C)C2)cn1	-11.1% [at 86.2 µM]	–
Cc1nc(-c2cn(C3CCCN(C(=O)c4sccc4C)C3)nn2)no1 (configuration not stated)	5.05%	–
O=C(Cc1cccc(Cl)c1)N1CCC2(CN[S+](=O)([O-])c3cccnc3O2)C1 (configuration not stated)	9.87% [at 115 µM]	–
O=C(NCc1nnc2ccccn12)C1NCCc2[nH]cnc21 (configuration not stated)	0.217%	–
CCOC(=O)c1ccc(NC(=O)Cn2c(=O)cc(C)c3c(C)nn(-c4cccc(F)c4)c32)cc1	2.81%	–
O=C(c1ccco1)N1Cc2[nH]cnc2C[C@H]1c1nc(-c2ccncc2)no1	-23.5% [at 86.2 µM]	–
CC(C)(C)c1nc(C(=O)N2CCOCC2)n2ccccc12	–	100 µM (active)
O=C(COC(=O)c1cc2ccccc2[nH]1)NCc1ccc(F)cc1	-15.2%	–
Cc1cccc(C(=O)N2CCC(OC3CCN(Cc4ccccc4)CC3)CC2)c1	13.2%	–
CCCC1(CCC)NC(=O)N(Cc2ncc(-c3ccccc3)o2)C1=O	-8.25%	–
